# Results taken from PubChem BioAssay (Tox21).
# Inconclusive results are not listed. Entries that show only a call come without a potency. A number with no mark means an inactive call. Activity calls are given as the source filed them. Calls follow the shape of the dose curve; as a rule, active = well fitted cell-killing curve with a large enough effect in the repeat runs; inconclusive = weak or mixed curves, or effect the other way; inactive = flat fitted curve, though single readings scatter.
# Experiment: cAMP Responsive Elements (CRE) small molecule agonists, cell-based qHTS assay: qHTS cell viability counter screen (AID 2060914);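 also: viability read after 3 h of compound exposure; nearly all actives have a fitted effect of over 50% in size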
# Conditions: CRE-bla HEK293T viability, CellTiter-Glo luminescence, 5 h; series mostly up to 92.4 µM
# Source text: National Center for Advancing Translational Sciences [NCATS]
# Division of Preclinical Innovation [DPI]
# U.S. Environmental Protection Agency [EPA]
# National Institutes of Environmental Health Sciences [NIEHS]
# National Toxicology Program [NTP]
# U.S. Food and Drug Administration [FDA]
# CREB (cyclic-AMP Responsive Element Binding Protein) is a cellular transcription factor. It binds to certain DNA sequences called cAMP Responsive Elements (CRE) and regulates the transcription of the genes. […] This cell line can be used to find agonists/antagonists of the cyclic AMP signaling pathway. The activation of the report gene under culture conditions can be detected by fluorescence intensity. This cell line has been used to screen the Tox21 10K compound library to identify agonists that induce oxidative stress. The cytotoxicity of the Tox21 compound library against the CRE-bla cell line was tested in parallel by measuring the cell viability using CellTiter-Glo assay (Promega, Madison, WI) in the same wells.
# Tox21 Assay Protocol Summary:
# CRE-bla Hek 293T cells were suspended in assay medium (DMEM containing 10% dialyzed FBS, 0.1 mM NEAA, 1 mM sodium pyruvate and 25 mM HEPES) and dispensed at 2,000 cells/5 uL /well into 1536-well black wall/clear bottom plates using a Multidrop Combi (ThermoFisher Scientific, Waltham, MA) dispenser. After the assay plates were incubated at 37 C/5% CO2 for 18 hrs, 23 nL of compounds dissolved in DMSO, positive controls or DMSO only was transferred to the assay plate by a pintool workstation (Kalypsys, San Diego, CA). After the plates were incubated at 37 C/5% CO2 for 3 hrs, 1 uL of LiveBLAzer B/G FRET substrate (Invitrogen, Carlsbad, CA) was added to each well using Bioraptr Flying Reagent Dispenser (FRD, Aurora Discovery, San Diego, CA). The plates were incubated at room temperature for 2 h, then fluorescence intensities were measured using an Envision plate reader (PerkinElmer, Shelton, CT) at Excitation 405nm, Emission 460nm and 530nm. The % activity was determined from the ratio of 460nm/530nm. For cell viability readout that measures cytotoxicity, 4 uL /well of CellTiter-Glo reagent was added into the assay plates using Bioraptr FRD. After 30 min incubation at room temperature, the luminescence intensity in the assay plates was measured using a ViewLux (PerkinElmer, Shelton, CT) plate reader.
Structure (SMILES),Potency,"activity change, negative = cytotoxicity"
CCCC(C)C,inactive,
Cc1[nH]nc2c1N=C(c1ccccc1Cl)c1cc([N+](=O)[O-])ccc1N2,inactive,
Cc1cc2c(OCC(CNC(C)(C)C)OC(=O)c3ccccc3)cccc2[nH]1 (stereo not given),inactive,
CC(C)(C)c1ccccc1,inactive,
COC(=O)CS,inactive,
CC(C)OC(=O)COc1ccc(Cl)cc1Cl,inactive,
OCCN1CCN(CCCN2c3ccccc3Sc3ccc(Cl)cc32)CC1,inactive,
CCCc1nc(C)c2c(=O)[nH]c(-c3cc(S(=O)(=O)N4CCN(CC)CC4)ccc3OCC)nn12,inactive,
CCCCCCCCCCCCCC=O,,15.9% [at 8.39 µM]
CNC(=O)C(c1ccccc1)c1ccccc1,inactive,
FC(F)(F)c1ccc(Cl)c(Cl)c1,inactive,
CC(C)=CCC1=C(O)c2ccccc2C(=O)C1=O,inactive,
COc1ccc2nc(S(=O)Cc3ncc(C)c(OC)c3C)[nH]c2c1 (stereo not given),inactive,
CCCNCCC,inactive,
CC1CC(C)C(=O)C1=O (stereo not given),inactive,
COc1ccc(Cl)cc1C,inactive,
O=C(CCN1CCN2CCCC2C1)N1c2ccccc2Sc2ccc(Cl)cc21 (stereo not given),,5.15% [at 18.9 µM]
COC(=O)NCCC[Si](OC)(OC)OC,inactive,
OC[C@H](Cc1cccc(O)c1)[C@H](CO)Cc1cccc(O)c1,inactive,
NC[C@H]1O[C@H](O[C@H]2[C@H](O)[C@@H](O[C@H]3O[C@H](CO)[C@@H](O)[C@H](N)[C@H]3O)[C@H](N)C[C@@H]2N)[C@H](N)[C@@H](O)[C@@H]1O,,-6.94% [at 18.9 µM]

Structure (SMILES),Potency,"activity change, negative = cytotoxicity"
ClC/C=C/CCl,inactive,
CN1Cc2cc(C(=O)N3CCC(C4CCNCC4)CC3)ccc2NC(CC(=O)O)C1=O (stereo not given),inactive,
CCCCOCCOC(=O)COc1cc(Cl)c(Cl)cc1Cl,inactive,
CCC(C)O (stereo not given),inactive,
c1cc2ccc3ccc4ccc5cccc6c(c1)c2c3c4c56,,-0.0627% [at 3.27 µM]
CCOc1ncc(F)c(=O)[nH]1,inactive,
CC(=O)O[C@@H]1C(=O)O[C@@H]2[C@H]1OC(=O)[C@@H]2OC(C)=O,inactive,
CCCC(=O)OCC(COC(=O)CCC)OC(=O)CCC,inactive,
Nc1ccccc1S(=O)(=O)c1ccccc1,inactive,
CN(C)c1ccc(Cc2ccc(N(C)C)cc2)cc1,inactive,
CC(=O)N(c1onc(C)c1C)S(=O)(=O)c1ccc(N)cc1,inactive,
CCCCCCCCCCCC[N+](C)(C)CCCS(=O)(=O)[O-],inactive,
CCOCC(C)O (stereo not given),inactive,
O=Cc1c2ccccc2c(Cl)c2ccccc12,inactive,
NC1(c2ccc(-c3nc4ccn5c(=O)[nH]nc5c4cc3-c3ccccc3)cc2)CCC1,inactive,
CCOc1ccc2c(c1)C(C)=CC(C)(C)N2,inactive,
CC/C=C\CC/C=C/C(OCC)OCC,inactive,
CCCCCCCCCOC(=O)c1ccc(O)cc1,inactive,
CCOC(=O)C1=C(C)NC(C)=C(C(=O)OCC)C1c1ccccc1/C=C/C(=O)OC(C)(C)C,inactive,
CCN(CC)CC(=O)Nc1c(C)cccc1C,inactive,
